Common to all, as to assay: DAPPL (digital affinity profiling via proximity ligation, sequencing); 10 mM Tris-HCl pH 7.5, 50 mM NaCl, 1 mM DTT, 4% glycerol, room temperature, 30 min; GST-TFs on glutathione beads, 16-mer random dsDNA library, 0.1% formaldehyde crosslink after washing; high values mean tight binding
In test [1] the target is T1, FLI1 (Homo sapiens, UniProt Q01543 1-452).
T1 sequence: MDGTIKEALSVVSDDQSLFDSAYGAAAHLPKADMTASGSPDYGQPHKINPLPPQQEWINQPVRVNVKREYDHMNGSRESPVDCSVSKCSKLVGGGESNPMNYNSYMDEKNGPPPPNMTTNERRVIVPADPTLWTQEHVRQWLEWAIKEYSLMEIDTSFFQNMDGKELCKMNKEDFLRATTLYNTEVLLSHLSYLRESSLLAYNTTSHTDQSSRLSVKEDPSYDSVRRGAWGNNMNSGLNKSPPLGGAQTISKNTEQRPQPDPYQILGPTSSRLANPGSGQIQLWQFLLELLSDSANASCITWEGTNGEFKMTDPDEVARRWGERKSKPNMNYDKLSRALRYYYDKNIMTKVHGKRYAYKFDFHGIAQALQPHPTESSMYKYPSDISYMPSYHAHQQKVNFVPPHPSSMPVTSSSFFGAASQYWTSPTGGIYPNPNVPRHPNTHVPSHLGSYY
The conditions noted are these: protein: recombinant; tags: N-terminal GST; dsDNA, one strand shown. The method in brief: (§1)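 Each value of binding signal is a hexamer's read frequency for a factor divided by the same hexamer's frequency in the tag-only sample. Barcoded, bead-captured GST fusions of human transcription factors made in yeast were pooled with that sample and incubated with 200 nmole of a random double-stranded 16-mer DNA library in Tris/NaCl/DTT/glycerol buffer at room temperature for 30 min. Washing, 0.1% formaldehyde crosslinking, proximity ligation, PCR and Illumina NextSeq500 sequencing followed.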

Test [2] concerns the target T2, ELK1 (Homo sapiens, UniProt P19419 1-428).
T2 sequence: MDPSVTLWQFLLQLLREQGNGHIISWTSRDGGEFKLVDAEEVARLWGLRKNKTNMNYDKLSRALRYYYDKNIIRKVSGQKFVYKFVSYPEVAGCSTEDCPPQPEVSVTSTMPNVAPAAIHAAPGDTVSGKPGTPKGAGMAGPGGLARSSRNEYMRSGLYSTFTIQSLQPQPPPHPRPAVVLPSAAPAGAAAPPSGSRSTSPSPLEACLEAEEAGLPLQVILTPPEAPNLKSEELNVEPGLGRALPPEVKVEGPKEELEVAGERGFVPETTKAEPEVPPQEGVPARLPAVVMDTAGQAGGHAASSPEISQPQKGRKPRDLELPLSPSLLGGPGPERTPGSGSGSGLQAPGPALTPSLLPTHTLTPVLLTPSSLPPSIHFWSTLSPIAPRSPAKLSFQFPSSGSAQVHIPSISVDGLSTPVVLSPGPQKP
The conditions noted are these: protein: recombinant; tags: N-terminal GST; dsDNA, one strand shown. The method in brief:
as §1

Test [3] concerns the target T3, GABPA (Homo sapiens, UniProt Q06546 1-454).
T3 sequence: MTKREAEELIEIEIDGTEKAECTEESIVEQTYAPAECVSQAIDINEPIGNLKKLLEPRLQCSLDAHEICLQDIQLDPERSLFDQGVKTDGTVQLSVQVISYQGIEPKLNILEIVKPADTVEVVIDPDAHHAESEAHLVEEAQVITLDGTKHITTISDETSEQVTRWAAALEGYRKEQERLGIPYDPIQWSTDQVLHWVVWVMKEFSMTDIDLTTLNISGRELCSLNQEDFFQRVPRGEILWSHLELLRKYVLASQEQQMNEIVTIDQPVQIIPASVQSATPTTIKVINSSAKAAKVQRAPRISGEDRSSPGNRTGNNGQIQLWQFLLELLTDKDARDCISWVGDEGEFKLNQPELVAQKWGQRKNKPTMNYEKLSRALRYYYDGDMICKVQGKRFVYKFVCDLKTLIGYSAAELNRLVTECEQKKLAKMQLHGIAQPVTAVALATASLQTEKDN
The conditions noted are these: protein: recombinant; tags: N-terminal GST; dsDNA, one strand shown. The method in brief:
as §1

In test [4] the target is T4, ERG (Homo sapiens, UniProt P11308 1-479).
T4 sequence: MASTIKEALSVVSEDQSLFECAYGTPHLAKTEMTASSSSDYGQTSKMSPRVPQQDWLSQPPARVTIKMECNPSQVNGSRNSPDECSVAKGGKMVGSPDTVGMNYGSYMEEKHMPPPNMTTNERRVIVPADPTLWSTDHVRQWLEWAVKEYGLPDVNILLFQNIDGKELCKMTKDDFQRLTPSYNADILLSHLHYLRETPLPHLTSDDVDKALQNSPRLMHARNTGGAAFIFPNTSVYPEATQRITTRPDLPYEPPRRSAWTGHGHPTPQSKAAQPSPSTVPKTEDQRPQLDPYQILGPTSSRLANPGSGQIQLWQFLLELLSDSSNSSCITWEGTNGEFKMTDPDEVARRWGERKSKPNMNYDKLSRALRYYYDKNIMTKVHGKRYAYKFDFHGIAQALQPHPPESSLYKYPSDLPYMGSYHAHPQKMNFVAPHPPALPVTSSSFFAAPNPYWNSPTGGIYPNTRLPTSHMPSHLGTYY
The following applies: protein: recombinant; tags: N-terminal GST; dsDNA, one strand shown. The method in brief: as §1

Test [5] concerns the target ELF1 (Homo sapiens, UniProt P32519 1-619). The conditions noted are these: protein: recombinant; tags: N-terminal GST; dsDNA, one strand shown. The method in brief:
as §1

In test [6] the target is T5, EHF (Homo sapiens, UniProt Q9NZC4 1-300).
T5 sequence: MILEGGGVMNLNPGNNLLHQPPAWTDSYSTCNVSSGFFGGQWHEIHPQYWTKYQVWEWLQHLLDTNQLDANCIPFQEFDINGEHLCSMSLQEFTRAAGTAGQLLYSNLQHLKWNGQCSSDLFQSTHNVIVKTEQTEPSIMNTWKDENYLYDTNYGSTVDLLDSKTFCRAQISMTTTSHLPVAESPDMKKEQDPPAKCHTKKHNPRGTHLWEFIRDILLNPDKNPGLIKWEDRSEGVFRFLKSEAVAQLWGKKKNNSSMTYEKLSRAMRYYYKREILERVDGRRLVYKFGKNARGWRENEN
The conditions noted are these: protein: recombinant; tags: N-terminal GST; dsDNA, one strand shown. The method in brief:
as §1

Test [7] concerns the target SPI1 (Homo sapiens, UniProt P17947 1-270). The conditions noted are these: protein: recombinant; tags: N-terminal GST; dsDNA, one strand shown. The method in brief:
as §1

For test [8], the target named is SPIB (Homo sapiens, UniProt Q01892 1-262). The following applies: protein: recombinant; tags: N-terminal GST; dsDNA, one strand shown. The method in brief:
as §1

Test [9] addresses T6, ELK3 (Homo sapiens, UniProt P41970 1-407).
T6 sequence: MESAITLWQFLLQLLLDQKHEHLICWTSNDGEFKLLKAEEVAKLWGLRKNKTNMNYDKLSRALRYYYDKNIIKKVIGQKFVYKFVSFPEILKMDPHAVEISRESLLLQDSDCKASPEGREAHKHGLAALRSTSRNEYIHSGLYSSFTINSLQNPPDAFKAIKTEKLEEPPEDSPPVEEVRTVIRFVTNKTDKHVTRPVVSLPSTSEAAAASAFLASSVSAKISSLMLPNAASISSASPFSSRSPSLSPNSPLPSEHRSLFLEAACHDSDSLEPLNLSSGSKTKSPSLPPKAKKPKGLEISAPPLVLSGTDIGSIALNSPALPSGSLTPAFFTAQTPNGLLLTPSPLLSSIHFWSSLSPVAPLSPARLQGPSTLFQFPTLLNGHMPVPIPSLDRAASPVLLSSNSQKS
The conditions noted are these: protein: recombinant; tags: N-terminal GST; dsDNA, one strand shown. The method in brief:
as §1

The target in test [10] is T7, FEV (Homo sapiens, UniProt Q99581 1-238).
T7 sequence: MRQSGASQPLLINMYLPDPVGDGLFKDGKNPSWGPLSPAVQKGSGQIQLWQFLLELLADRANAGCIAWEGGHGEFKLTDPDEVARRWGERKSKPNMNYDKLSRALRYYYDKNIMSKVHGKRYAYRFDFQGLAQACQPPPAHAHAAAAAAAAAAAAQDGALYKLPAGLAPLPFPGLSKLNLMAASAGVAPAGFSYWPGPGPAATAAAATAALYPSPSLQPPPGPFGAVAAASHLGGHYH
The conditions noted are these: protein: recombinant; tags: N-terminal GST; dsDNA, one strand shown. The method in brief: as §1

In test [11] the target is ETV5 (Homo sapiens, UniProt P41161 1-510). The following applies: protein: recombinant; tags: N-terminal GST; dsDNA, one strand shown. The method in brief: as §1
ETV5, sequence (P41161 whole entry): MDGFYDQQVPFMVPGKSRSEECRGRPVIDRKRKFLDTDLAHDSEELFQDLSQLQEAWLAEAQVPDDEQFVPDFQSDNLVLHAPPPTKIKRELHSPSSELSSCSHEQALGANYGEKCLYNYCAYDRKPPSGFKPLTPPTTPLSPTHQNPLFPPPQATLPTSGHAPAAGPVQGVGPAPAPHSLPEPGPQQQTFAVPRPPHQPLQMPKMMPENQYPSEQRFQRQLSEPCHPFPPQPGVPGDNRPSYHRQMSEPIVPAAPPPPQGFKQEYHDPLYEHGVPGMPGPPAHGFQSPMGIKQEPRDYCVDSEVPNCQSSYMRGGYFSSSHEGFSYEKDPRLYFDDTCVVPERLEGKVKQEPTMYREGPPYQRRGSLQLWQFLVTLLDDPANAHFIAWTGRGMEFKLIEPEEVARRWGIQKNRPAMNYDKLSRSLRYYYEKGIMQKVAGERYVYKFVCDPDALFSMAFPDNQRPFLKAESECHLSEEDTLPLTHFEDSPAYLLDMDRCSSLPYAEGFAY
Test [12] addresses HSF1 (Homo sapiens, UniProt Q00613 1-529). The following applies: protein: recombinant; tags: N-terminal GST; chain copies: 3; dsDNA, one strand shown. The method in brief:
as §1

Test [13] addresses T8, SPIC (Homo sapiens, UniProt Q8N5J4 1-248).
T8 sequence: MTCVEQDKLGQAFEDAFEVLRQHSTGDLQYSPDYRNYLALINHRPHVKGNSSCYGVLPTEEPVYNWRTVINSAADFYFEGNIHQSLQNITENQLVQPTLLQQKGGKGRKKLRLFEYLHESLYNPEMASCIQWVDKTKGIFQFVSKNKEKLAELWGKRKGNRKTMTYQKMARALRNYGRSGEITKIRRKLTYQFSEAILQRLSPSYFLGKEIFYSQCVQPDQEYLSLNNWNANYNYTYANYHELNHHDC
The conditions noted are these: protein: recombinant; tags: N-terminal GST; dsDNA, one strand shown. The method in brief: as §1

Test [14] has as its target ELF4 (Homo sapiens, UniProt Q99607 1-663). The conditions noted are these: protein: recombinant; tags: N-terminal GST; dsDNA, one strand shown. The method in brief:
as §1

Test [15] deals with T9, ELK4 (Homo sapiens, UniProt P28324-2 1-405).
T9 sequence: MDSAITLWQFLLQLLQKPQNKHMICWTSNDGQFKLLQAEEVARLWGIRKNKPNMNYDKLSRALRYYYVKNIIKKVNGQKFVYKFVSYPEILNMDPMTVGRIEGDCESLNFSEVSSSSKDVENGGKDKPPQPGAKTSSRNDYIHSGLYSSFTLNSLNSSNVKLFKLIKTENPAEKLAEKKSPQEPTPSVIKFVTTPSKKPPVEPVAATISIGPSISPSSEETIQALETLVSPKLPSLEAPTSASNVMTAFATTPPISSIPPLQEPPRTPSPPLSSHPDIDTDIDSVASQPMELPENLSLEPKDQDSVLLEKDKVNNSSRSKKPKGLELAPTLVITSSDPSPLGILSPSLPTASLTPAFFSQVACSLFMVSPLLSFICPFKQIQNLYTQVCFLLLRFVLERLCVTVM
The following applies: protein: recombinant; tags: N-terminal GST; dsDNA, one strand shown. The method in brief:
as §1

Test [16] concerns the target T10, ETV2 (Homo sapiens, UniProt O00321 1-342).
T10 sequence: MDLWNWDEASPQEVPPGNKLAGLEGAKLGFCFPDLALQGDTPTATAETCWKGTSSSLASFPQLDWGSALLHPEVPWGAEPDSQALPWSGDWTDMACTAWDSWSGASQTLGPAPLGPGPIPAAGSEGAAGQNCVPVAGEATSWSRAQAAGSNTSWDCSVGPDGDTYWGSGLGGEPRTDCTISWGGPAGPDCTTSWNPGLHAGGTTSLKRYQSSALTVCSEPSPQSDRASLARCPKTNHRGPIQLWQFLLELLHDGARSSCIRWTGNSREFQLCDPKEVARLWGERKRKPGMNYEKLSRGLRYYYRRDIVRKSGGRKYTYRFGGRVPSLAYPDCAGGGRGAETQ
The following applies: protein: recombinant; tags: N-terminal GST; dsDNA, one strand shown. The method in brief: as §1

Test [17] deals with T11, ELF3 (Homo sapiens, UniProt P78545 1-371).
T11 sequence: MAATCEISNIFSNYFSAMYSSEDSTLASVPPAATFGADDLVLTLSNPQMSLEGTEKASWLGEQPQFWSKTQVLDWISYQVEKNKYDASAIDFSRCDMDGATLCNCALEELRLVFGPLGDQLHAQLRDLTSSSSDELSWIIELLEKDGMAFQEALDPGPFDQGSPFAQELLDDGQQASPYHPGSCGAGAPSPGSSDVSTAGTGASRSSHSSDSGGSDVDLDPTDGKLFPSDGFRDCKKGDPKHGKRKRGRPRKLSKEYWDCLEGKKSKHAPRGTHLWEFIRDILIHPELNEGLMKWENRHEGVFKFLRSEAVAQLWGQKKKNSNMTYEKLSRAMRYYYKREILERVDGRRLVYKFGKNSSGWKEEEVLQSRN
The following applies: protein: recombinant; tags: N-terminal GST; dsDNA, one strand shown. The method in brief: as §1

Test [18] concerns the target CRX (Homo sapiens, UniProt O43186 1-299). The following applies: protein: recombinant; tags: N-terminal GST; dsDNA, one strand shown. The method in brief:
as §1

For test [19], the target named is ETV1 (Homo sapiens, UniProt P50549 1-477). The conditions noted are these: protein: recombinant; tags: N-terminal GST; dsDNA, one strand shown. The method in brief: as §1
ETV1, sequence (P50549 whole entry): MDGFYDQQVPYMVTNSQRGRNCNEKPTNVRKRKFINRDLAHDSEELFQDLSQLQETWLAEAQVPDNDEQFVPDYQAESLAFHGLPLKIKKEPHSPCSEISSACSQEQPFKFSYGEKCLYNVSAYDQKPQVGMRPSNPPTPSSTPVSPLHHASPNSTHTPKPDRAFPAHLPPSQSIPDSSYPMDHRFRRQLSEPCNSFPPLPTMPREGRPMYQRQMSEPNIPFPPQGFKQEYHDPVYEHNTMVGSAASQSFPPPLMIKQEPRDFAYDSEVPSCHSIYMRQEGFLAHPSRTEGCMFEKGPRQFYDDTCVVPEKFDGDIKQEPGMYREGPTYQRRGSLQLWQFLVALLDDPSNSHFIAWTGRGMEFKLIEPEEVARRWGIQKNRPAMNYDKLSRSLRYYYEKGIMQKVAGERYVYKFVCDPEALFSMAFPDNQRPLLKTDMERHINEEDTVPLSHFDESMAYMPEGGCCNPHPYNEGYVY

ELF4, sequence (Q99607 whole entry): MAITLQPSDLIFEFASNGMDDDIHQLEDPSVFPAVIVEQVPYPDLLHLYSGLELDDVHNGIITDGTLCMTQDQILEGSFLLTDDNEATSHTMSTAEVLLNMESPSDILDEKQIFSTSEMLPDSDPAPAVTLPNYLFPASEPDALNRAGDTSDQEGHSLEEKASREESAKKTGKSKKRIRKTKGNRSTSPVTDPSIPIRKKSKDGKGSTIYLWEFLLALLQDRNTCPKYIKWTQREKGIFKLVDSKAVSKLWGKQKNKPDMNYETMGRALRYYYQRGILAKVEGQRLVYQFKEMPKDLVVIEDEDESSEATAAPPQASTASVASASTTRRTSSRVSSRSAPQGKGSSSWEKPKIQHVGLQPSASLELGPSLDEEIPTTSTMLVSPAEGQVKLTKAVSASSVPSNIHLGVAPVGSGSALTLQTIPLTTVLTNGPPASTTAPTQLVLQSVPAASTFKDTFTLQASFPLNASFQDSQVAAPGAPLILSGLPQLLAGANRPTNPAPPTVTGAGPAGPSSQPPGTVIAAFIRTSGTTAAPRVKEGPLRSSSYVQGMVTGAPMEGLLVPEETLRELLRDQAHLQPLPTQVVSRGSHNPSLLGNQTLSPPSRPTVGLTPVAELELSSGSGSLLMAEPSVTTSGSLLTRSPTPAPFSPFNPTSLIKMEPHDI
ELF1, sequence (P32519 whole entry): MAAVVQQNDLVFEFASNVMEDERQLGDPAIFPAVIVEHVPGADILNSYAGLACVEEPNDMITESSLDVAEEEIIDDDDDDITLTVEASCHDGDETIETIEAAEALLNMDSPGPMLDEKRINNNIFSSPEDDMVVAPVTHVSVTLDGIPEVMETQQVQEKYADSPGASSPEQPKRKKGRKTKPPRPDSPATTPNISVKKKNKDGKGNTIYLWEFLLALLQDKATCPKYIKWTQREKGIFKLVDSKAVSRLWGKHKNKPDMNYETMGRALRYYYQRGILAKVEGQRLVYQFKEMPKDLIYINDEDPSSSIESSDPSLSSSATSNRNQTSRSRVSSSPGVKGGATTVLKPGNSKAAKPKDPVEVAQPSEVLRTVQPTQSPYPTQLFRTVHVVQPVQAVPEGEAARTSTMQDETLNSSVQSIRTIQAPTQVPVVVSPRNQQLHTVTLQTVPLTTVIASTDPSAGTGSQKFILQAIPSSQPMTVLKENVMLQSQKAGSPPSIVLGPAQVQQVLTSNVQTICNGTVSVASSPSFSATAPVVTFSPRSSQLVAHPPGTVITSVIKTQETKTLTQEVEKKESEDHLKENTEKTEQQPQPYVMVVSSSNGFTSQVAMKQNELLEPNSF
HSF1, sequence (Q00613 whole entry): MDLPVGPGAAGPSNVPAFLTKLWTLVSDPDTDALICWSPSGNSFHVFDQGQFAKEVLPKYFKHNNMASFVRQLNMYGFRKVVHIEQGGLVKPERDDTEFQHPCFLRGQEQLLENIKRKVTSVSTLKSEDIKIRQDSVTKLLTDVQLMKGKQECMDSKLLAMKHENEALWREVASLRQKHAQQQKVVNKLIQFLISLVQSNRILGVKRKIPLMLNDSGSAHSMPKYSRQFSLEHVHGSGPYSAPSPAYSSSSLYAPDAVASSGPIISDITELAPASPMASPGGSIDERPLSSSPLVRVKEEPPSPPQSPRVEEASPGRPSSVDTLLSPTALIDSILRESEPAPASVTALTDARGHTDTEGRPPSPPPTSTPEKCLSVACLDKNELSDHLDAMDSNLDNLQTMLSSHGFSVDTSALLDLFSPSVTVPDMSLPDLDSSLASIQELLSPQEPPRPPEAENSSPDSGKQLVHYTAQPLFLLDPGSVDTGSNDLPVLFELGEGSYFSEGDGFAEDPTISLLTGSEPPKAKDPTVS
SPIB, sequence (Q01892 whole entry): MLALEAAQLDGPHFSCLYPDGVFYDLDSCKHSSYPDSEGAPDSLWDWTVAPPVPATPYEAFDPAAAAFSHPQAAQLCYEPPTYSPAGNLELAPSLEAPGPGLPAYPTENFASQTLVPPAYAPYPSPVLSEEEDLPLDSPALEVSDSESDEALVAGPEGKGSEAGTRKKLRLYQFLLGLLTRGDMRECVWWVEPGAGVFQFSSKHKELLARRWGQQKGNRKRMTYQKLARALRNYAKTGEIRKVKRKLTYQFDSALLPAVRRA
CRX, sequence (O43186 whole entry): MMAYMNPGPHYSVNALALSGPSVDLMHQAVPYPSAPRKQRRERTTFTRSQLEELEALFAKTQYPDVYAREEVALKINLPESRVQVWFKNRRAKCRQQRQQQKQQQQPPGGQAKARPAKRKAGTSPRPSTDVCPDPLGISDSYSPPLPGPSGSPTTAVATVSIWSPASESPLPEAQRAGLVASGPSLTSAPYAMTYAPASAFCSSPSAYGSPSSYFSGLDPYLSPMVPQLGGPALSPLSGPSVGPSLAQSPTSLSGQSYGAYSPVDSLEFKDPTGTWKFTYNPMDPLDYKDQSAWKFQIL

As for TAAGCT, the binding signal in [1] is 1.21 fold enrichment (6-mer frequency, TF over GST control); in test [2], 1.24 fold enrichment (6-mer frequency, TF over GST control); in test [3], 1.17 fold enrichment (6-mer frequency, TF over GST control); in [4], 1.18 fold enrichment (6-mer frequency, TF over GST control); in test [5], 1.15 fold enrichment (6-mer frequency, TF over GST control); in test [6], 1.2 fold enrichment (6-mer frequency, TF over GST control). The binding signal in test [7] is 1.1 fold enrichment (6-mer frequency, TF over GST control); in test [8], 1.18 fold enrichment (6-mer frequency, TF over GST control); in test [9] it was 1.12 fold enrichment (6-mer frequency, TF over GST control); in test [10], 1.08 fold enrichment (6-mer frequency, TF over GST control); in test [11], 1.16 fold enrichment (6-mer frequency, TF over GST control); in test [12], 1.91 fold enrichment (6-mer frequency, TF over GST control). Further, the binding signal was 1.24 fold enrichment (6-mer frequency, TF over GST control) in test [13]; 1.18 fold enrichment (6-mer frequency, TF over GST control) in test [14]; 1.21 fold enrichment (6-mer frequency, TF over GST control) in [15]; 1.19 fold enrichment (6-mer frequency, TF over GST control) in test [16]; 1.32 fold enrichment (6-mer frequency, TF over GST control) in [17]; 3.23 fold enrichment (6-mer frequency, TF over GST control) in test [18]. In addition, the binding signal in test [19] was 1.23 fold enrichment (6-mer frequency, TF over GST control).

(Values after PMC7862700, “An all-to-all approach to the identification of sequence-specific readers for epigenetic DNA modifications on cytosine”.)
